Laboratory results taken from PubChem BioAssay AID1159580 (chemical genetic matrix, 2015).
Among all 5,500 compounds or so, about 2,000 (36%) were called active. About 18% were inconclusive and are not listed. Rule as the data show it: active = normalized growth mostly below about 0.91 (no sharp cut-off); inconclusive = no clear call, values can overlap the other calls; inactive = mostly above about 0.92. The list shows a part of the results.

Test: chemical genetic growth profiling, strain panel (AID 1159580);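 also: tested at 20 µM; growth read once vehicle control cultures reached saturation at 30 °C; 1 = growth at the plate median or of vehicle wells; lower values mean less growth of the strain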
Settings: growth OD
[1] = S. cerevisiae deletion strains, locus YHR030C, strain SLT2, hits give low values
[2] = S. cerevisiae deletion strains, locus YJL187C, strain SWE1, hits give low values

Measured: normalized growth

O=C(O)CCCN1C(=O)c2cccc3cccc(c23)C1=O
inactive: S. cerevisiae deletion strains, locus YAL021C, strain ccr4, hits give low values 0.983 | S. cerevisiae deletion strains, locus YAL026C, strain drs2, hits give low values 1.02 | S. cerevisiae deletion strains, locus YAL030W, strain snc1, hits give low values 1.01 | S. cerevisiae deletion strains, locus YBL061C, strain skt5, hits give low values 1.01 | S. cerevisiae deletion strains, locus YBR009C, strain hhf1, hits give low values 1.02 | S. cerevisiae deletion strains, locus YBR023C, strain chs3, hits give low values 1.01 | S. cerevisiae deletion strains, locus YBR171W, strain sec66, hits give low values 1.01 | S. cerevisiae deletion strains, locus YBR231C, strain swc5, hits give low values 1.01 | S. cerevisiae deletion strains, locus YBR279W, strain paf1, hits give low values 1.01 | S. cerevisiae deletion strains, locus YCL011C, strain gbp2, hits give low values 1.02 | S. cerevisiae deletion strains, locus YCL016C, strain dcc1, hits give low values 1.02 | S. cerevisiae deletion strains, locus YCL061C, strain MRC1, hits give low values 1.02 | S. cerevisiae deletion strains, locus YCL069W, strain vba3, hits give low values 1.02 | S. cerevisiae deletion strains, locus YCR088W, strain abp1, hits give low values 1.02 | S. cerevisiae deletion strains, locus YDL005C, strain med2, hits give low values 1 | S. cerevisiae deletion strains, locus YDL040C, strain nat1, hits give low values 1 | S. cerevisiae deletion strains, locus YDR001C, strain nth1, hits give low values 1.01 | S. cerevisiae deletion strains, locus YDR069C, strain doa4, hits give low values 1.02 | S. cerevisiae deletion strains, locus YDR137W, strain rgp1, hits give low values 1.01 | S. cerevisiae deletion strains, locus YDR159W, strain sac3, hits give low values 1.01 | S. cerevisiae deletion strains, locus YDR195W, strain ref2 1.05 | S. cerevisiae deletion strains, locus YDR297W, strain sur2, hits give low values 1.01 | S. cerevisiae deletion strains, locus YDR334W, strain swr1, hits give low values 1.02 | S. cerevisiae deletion strains, locus YDR335W, strain msn5, hits give low values 1.01 | S. cerevisiae deletion strains, locus YDR392W, strain spt3, hits give low values 0.882 | S. cerevisiae deletion strains, locus YEL003W, strain gim4, hits give low values 1.01 | S. cerevisiae deletion strains, locus YEL037C, strain rad23, hits give low values 1.01 | S. cerevisiae deletion strains, locus YEL061C, strain CIN8 (second series), hits give low values 1.01 | S. cerevisiae deletion strains, locus YER015W, strain faa2, hits give low values 1.01 | S. cerevisiae deletion strains, locus YER016W, strain bim1, hits give low values 1.02 | S. cerevisiae deletion strains, locus YER111C, strain swi4, hits give low values 1.01 | S. cerevisiae deletion strains, locus YER155C, strain BEM2 (second series), hits give low values 1 | S. cerevisiae deletion strains, locus YFR010W, strain ubp6, hits give low values 1.01 | S. cerevisiae deletion strains, locus YGL167C, strain pmr1, hits give low values 1.01 | S. cerevisiae deletion strains, locus YGL173C, strain kem1, hits give low values 1.02 | S. cerevisiae deletion strains, locus YGL227W, strain vid30, hits give low values 1.02 | S. cerevisiae deletion strains, locus YGL240W, strain doc1, hits give low values 1 | S. cerevisiae deletion strains, locus YGL253W, strain hxk2, hits give low values 1.02 | S. cerevisiae deletion strains, locus YHR013C, strain ard1, hits give low values 0.97 | S. cerevisiae deletion strains, locus YHR027C, strain rpn1, hits give low values 1.02 | [1] 1 | S. cerevisiae deletion strains, locus YHR079C, strain IRE1, hits give low values 0.998 | S. cerevisiae deletion strains, locus YHR142W, strain chs7, hits give low values 0.991 | S. cerevisiae deletion strains, locus YJL092W, strain hpr5, hits give low values 1.01 | S. cerevisiae deletion strains, locus YJL095W, strain BCK1 (second series), hits give low values 1.01 | S. cerevisiae deletion strains, locus YJL095W, strain BCK1, hits give low values 0.998 | S. cerevisiae deletion strains, locus YJL115W, strain asf1, hits give low values 1.02 | S. cerevisiae deletion strains, locus YJL129C, strain trk1, hits give low values 1.02 | S. cerevisiae deletion strains, locus YJL154C, strain vps35, hits give low values 1.01 | S. cerevisiae deletion strains, locus YJL164C, strain tpk1, hits give low values 0.992 | S. cerevisiae deletion strains, locus YJL166W, strain qcr8, hits give low values 1.01 | [2] 1.01 | S. cerevisiae deletion strains, locus YJR066W, strain TOR1, hits give low values 0.963 | S. cerevisiae deletion strains, locus YKL160W, strain elf1, hits give low values 0.988 | S. cerevisiae deletion strains, locus YKR026C, strain gcn3, hits give low values 1.02 | S. cerevisiae deletion strains, locus YKR091W, strain srl3, hits give low values 1.01 | S. cerevisiae deletion strains, locus YLL001W, strain dnm1, hits give low values 1.03 | S. cerevisiae deletion strains, locus YLL026W, hits give low values 1.01 | S. cerevisiae deletion strains, locus YLL041C, strain sdh2, hits give low values 1.01 | S. cerevisiae deletion strains, locus YLR027C, strain aat2, hits give low values 1.01 | S. cerevisiae deletion strains, locus YLR113W, strain HOG1, hits give low values 1.03 | S. cerevisiae deletion strains, locus YLR221C, strain rsa3, hits give low values 0.996 | S. cerevisiae deletion strains, locus YLR258W, strain gsy2, hits give low values 1.02 | S. cerevisiae deletion strains, locus YLR262C, strain YPT6 (second series), hits give low values 0.983 | S. cerevisiae deletion strains, locus YLR320W, strain mms22, hits give low values 0.986 | S. cerevisiae deletion strains, locus YLR342W, strain FKS1, hits give low values 1.02 | S. cerevisiae deletion strains, locus YLR357W, strain rsc2, hits give low values 1.04 | S. cerevisiae deletion strains, locus YLR370C, strain arc18, hits give low values 1.02 | S. cerevisiae deletion strains, locus YLR384C, strain iki3, hits give low values 1.01 | S. cerevisiae deletion strains, locus YML120C, strain ndi1, hits give low values 1 | S. cerevisiae deletion strains, locus YMR058W, strain fet3, hits give low values 1.02 | S. cerevisiae deletion strains, locus YMR125W, strain sto1, hits give low values 1.03 | S. cerevisiae deletion strains, locus YMR129W, hits give low values 1.02 | S. cerevisiae deletion strains, locus YMR205C, strain PFK2, hits give low values 1.03 | S. cerevisiae deletion strains, locus YMR231W, strain pep5, hits give low values 1.01 | S. cerevisiae deletion strains, locus YNL071W, strain lat1, hits give low values 0.994 | S. cerevisiae deletion strains, locus YNL183C, strain NPR1, hits give low values 0.931 | S. cerevisiae deletion strains, locus YNL209W, strain ssb2, hits give low values 1.01 | S. cerevisiae deletion strains, locus YNL248C, strain rpa49, hits give low values 0.98 | S. cerevisiae deletion strains, locus YNL322C, strain KRE1 (second series), hits give low values 1.02 | S. cerevisiae deletion strains, locus YNR049C, strain mso1, hits give low values 1.01 | S. cerevisiae deletion strains, locus YOR001W, strain rrp6, hits give low values 0.976 | S. cerevisiae deletion strains, locus YOR070C, strain gyp1, hits give low values 1.01 | S. cerevisiae deletion strains, locus YOR080W, strain dia2, hits give low values 1.02 | S. cerevisiae deletion strains, locus YOR083W, strain WHI5, hits give low values 0.995 | S. cerevisiae deletion strains, locus YOR106W, strain vam3, hits give low values 1.01 | S. cerevisiae deletion strains, locus YOR231W, strain MKK1, hits give low values 1.02 | S. cerevisiae deletion strains, locus YOR265W, strain rbl2, hits give low values 1.01 | S. cerevisiae deletion strains, locus YOR270C, strain vph1, hits give low values 0.999 | S. cerevisiae deletion strains, locus YOR290C, strain snf2, hits give low values 1 | S. cerevisiae deletion strains, locus YPL051W, strain arl3, hits give low values 0.982 | S. cerevisiae deletion strains, locus YPL078C, strain atp4, hits give low values 0.997 | S. cerevisiae deletion strains, locus YPL106C, strain sse1, hits give low values 1.01 | S. cerevisiae deletion strains, locus YPL240C, strain hsp82, hits give low values 1.02 | S. cerevisiae deletion strains, locus YPL256C, strain CLN2, hits give low values 1.03

O=S(=O)(O)c1cccc2cccc(Cl)c12
inactive: S. cerevisiae deletion strains, locus YAL013W, strain DEP1, hits give low values 1.01 | S. cerevisiae deletion strains, locus YBR229C, strain ROT2, hits give low values 1.01 | S. cerevisiae deletion strains, locus YDL101C, strain DUN1, hits give low values 0.984 | S. cerevisiae deletion strains, locus YDR150W, strain NUM1, hits give low values 0.93 | S. cerevisiae deletion strains, locus YEL061C, strain CIN8, hits give low values 0.998 | S. cerevisiae deletion strains, locus YGR078C, strain PAC10, hits give low values 1 | [1] 0.985 | S. cerevisiae deletion strains, locus YHR087W, strain rtc3, hits give low values 1.06 | [2] 1 | S. cerevisiae deletion strains, locus YJR043C, strain POL32, hits give low values 0.993 | S. cerevisiae deletion strains, locus YJR075W, strain HOC1, hits give low values 0.999 | S. cerevisiae deletion strains, locus YLR039C, strain RIC1, hits give low values 0.996 | S. cerevisiae deletion strains, locus YLR058C, strain SHM2 (second series), hits give low values 1.01 | S. cerevisiae deletion strains, locus YLR085C, strain ARP6, hits give low values 1.03 | S. cerevisiae deletion strains, locus YLR262C, strain YPT6, hits give low values 1.01 | S. cerevisiae deletion strains, locus YML094W, strain GIM5, hits give low values 1.03 | S. cerevisiae deletion strains, locus YMR219W, strain ESC1, hits give low values 1.02 | S. cerevisiae deletion strains, locus YMR263W, strain SAP30, hits give low values 1.01 | S. cerevisiae deletion strains, locus YMR307W, strain GAS1, hits give low values 0.996 | S. cerevisiae deletion strains, locus YNL153C, strain GIM3, hits give low values 0.999 | S. cerevisiae deletion strains, locus YNL298W, strain CLA4 (second series), hits give low values 1.02 | S. cerevisiae deletion strains, locus YNL322C, strain KRE1, hits give low values 1 | S. cerevisiae deletion strains, locus YNR030W, strain Alg12, hits give low values 1.03 | S. cerevisiae deletion strains, locus YPL055C, strain LGE1, hits give low values 1.02 | S. cerevisiae deletion strains, locus YPL241C, strain CIN2, hits give low values 1.01 | S. cerevisiae deletion strains, locus YPR135W, strain CTF4, hits give low values 0.973 | S. cerevisiae strains, strain wild type, hits give low values 0.984
